Bioassay records (PubChem)
Sampled rows, rich in hits. Any-hit rate of the full collection: about 7.4%.
ELG1 genotoxic – inducers of genotoxicity in HEK293T ELG1-luciferase cells; HEK293T ELG1-luciferase reporter, luminescence, 16 h; Potency, µM (top dose mostly 46 µM), without a hit: at the highest dose activity change, positive = activation, most hits filed as activators; 1.3% of 330,000 active; AID 504466; also: % of control where 0% means no effect; nearly all actives have a fitted effect of over 60% in size
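Reporter readout depends on ELG1 protein level, which increases with genetic stress. After 16 hr compound exposure at 37 °C, luciferase activity was quantified using ONE-Glo.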
Rab9 prom act – activates the Rab9 promoter | Huh7 Rab9 promoter-luciferase reporter, luminescence, 24 h | 2.8% of 320,000 active | AID 485297 | Potency, µM (titrated, usually from 9.22 µM), for the others: at the top dose activation, negative = inhibition, actives largely listed as activators; also: % of control where 0% means no effect; nearly all actives have a fitted effect of over 60% in size
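Stable Rab9-luc Huh7, 1500 cells/well, 2 h settle; cmpd in DMSO, 24 h, 37 °C/5% CO2; luciferase reagent 10 min RT; luminescence.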
SMN2 splice up – increases expression of the SMN2 splice variant | HEK293 SMN2-luciferase splicing reporter, luminescence, 30-36 h | Potency, µM (series often up to 46.1 µM), inactives show at the top dose activity change, positive = activation, hits mostly activators | 2.8% of 210,000 active; also: % of control where 0% means no effect; nearly all actives have a fitted effect of over 55% in size
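HEK293 cells carry an SMN2 minigene-luciferase reporter in which exon 7 inclusion puts luciferase in frame. Cells were seeded at 2000 cells/well, attached for 10-12 hours, then exposed to compounds for 30-36 hours at 37C before ONE-Glo luminescence.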
FLuc counter – counter-screen for miR-21 project: firefly luciferase inhibitors or activators; P08659; purified FLuc, Km substrates, luminescence inhibition; Potency, µM (doses to about 57.5 µM), inactives show at the top dose activity change, negative = inhibition, most hits filed as inhibitors; 6.9% of 360,000 active; AID 588342;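 also: plate controls were vehicle for no effect and reference inhibitor for full effect; nearly all actives have a fitted effect of over 55% in size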
Target sequence (P08659 whole entry, looked up): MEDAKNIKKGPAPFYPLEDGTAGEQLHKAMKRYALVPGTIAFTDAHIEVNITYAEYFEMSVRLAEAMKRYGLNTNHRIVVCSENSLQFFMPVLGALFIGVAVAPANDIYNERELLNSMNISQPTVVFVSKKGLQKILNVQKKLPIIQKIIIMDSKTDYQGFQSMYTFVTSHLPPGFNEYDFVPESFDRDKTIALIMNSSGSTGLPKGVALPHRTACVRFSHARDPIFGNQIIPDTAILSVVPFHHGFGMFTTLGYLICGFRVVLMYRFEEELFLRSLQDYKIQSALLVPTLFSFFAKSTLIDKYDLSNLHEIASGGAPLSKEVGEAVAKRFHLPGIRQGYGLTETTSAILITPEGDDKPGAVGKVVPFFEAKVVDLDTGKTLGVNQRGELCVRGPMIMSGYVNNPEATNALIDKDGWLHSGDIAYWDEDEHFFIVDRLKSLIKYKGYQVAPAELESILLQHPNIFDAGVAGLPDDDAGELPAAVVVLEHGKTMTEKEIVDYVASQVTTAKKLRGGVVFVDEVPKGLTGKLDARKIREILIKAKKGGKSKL
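Purified P. pyralis luciferase (10nM final) with 10uM D-luciferin and 10uM ATP (Km levels) in 50mM Tris acetate pH 7.5, 10mM Mg acetate, 0.01% Tween-20, 0.05% BSA; qHTS 6-point titration, ~60 µM downward; luminescence read.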
NPC1 prom act – NPC1 promoter activation. 2.4% of 320,000 active. Huh7 NPC1 promoter luciferase reporter, 24 h. Potency, µM (doses to about 9.22 µM), for the others: top-dose activation, actives largely listed as activators; also: % of control where 0% means no effect; nearly all actives have a fitted effect of over 60% in size
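Luminescence read-out of NPC1 promoter-driven luciferase in stably transfected Huh7 cells; compounds delivered in DMSO and left 24 h at 37C, 5% CO2, qHTS titration format.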
Active calls of the source: *; ? = inconclusive; / = no result given; [ ] = dose if it differs, or a comment. Calls follow the shape of the dose curve; as a rule, active = well fitted curve in the direction sought with a large enough effect; inconclusive = small, poorly fitted or top-dose-only effect, or another doubt; inactive = no such curve, though single readings can be large; an effect the other way counts as inactive or inconclusive. Potency is read from the fitted curve at half-maximal effect.

SMILES	ELG1 genotoxic	Rab9 prom act	SMN2 splice up	FLuc counter	NPC1 prom act
CCN1CCN(c2cc(C)c3cc(NC(=O)c4ccc(C)c(C)c4)ccc3n2)CC1	10%	7%[1.84 µM]	/	21µM*	21%
CC(=O)Nc1ccc2cc3ccc(NC(C)=O)cc3nc2c1	?	?	/	11µM*	?
COc1cccc(NC(=O)CSc2nnc(NC(=O)C3CC3)s2)c1	0%	2%	/	-19%	-2%
Cc1cccc2c1N(Cc1ccccc1OCCC(C)C)C(=O)C2=O	/	/	?	-2%	/
Cc1ccc(-n2ncc(C(=O)Nc3ccc4c(c3)OCO4)c2C2CCN(C(=O)OC(C)(C)C)CC2)c(C)c1	/	/	/	-18%	/
Cc1ccc(C)c(CN2C(=O)c3ccccc3S(=O)c3ccc(C(=O)N4CCN(c5ccccc5F)CC4)cc32)c1 (stereo not drawn)	/	/	0.63µM*	-2%	/
Cc1cnn(-c2cc(N/N=C/c3ccccc3F)ncn2)c1	?	20%	-6%	-8%	23%
O=C(O)CC[C@@H](C(=O)O)N1C(=O)[C@@H]2[C@@H]3CC[C@H](C3)[C@@H]2C1=O	/	/	-5%[9.22 µM]	/	/
O=C(NNc1nc2cc3c(cc2s1)OCCO3)c1ccccc1	?	?	20µM*	9.5µM*	?
Cc1cc(OCC(=O)Nc2ccc3c(c2)OCCO3)cc(C)c1Cl	1%	1%	10%	?	4%
COc1cccc(OCc2cc(C(=O)NCc3ccccn3)no2)c1	16µM*	2.8µM*	/	15µM*	?
Clc1ccc(C2=Nn3c(nnc3-c3n[nH]c4c3CCC4)SC2)cc1Cl	?	-5%	10µM*	0%	-9%
O=C(/C=C/c1ccccc1)CC(=O)c1ccccc1O	?	?	/	15µM*	26%
Fc1ccc(OCc2nc(-c3cccs3)no2)cc1	?	2.5µM*	?	11µM*	3.2µM*
CN1C(=O)C(C(=O)Nc2ccccc2F)c2ccccc21 (stereo not drawn)	-1%	3%	8%	19µM*	0%
CSCCC1NC(=O)N(CC(=O)Nc2ccc(N3CCCCC3)cc2)C1=O (stereo not drawn)	1%	-6%	-9%	12µM*	11%
COc1ccccc1NC(=O)C(=O)N/N=C/c1cccs1	?	?	10%[1.84 µM]	9.5µM*	26%
Cc1ccc(N/C=C2\CCCCC2=O)nc1	?	?	18%	21µM*	4%
O=C(Nc1ccc(N2CCOCC2)cc1)Nc1cnsn1	15%	?	13µM*	17µM*	?
CCCCOC(=O)c1ccc(NC(=O)C2CCCO2)cc1 (stereo not drawn)	15%	?	8%	?	28%
COc1ccccc1NC(=O)C(=O)NCCC1CCCCN1S(=O)(=O)c1ccccc1 (stereo not drawn)	-2%	-1%	/	-10%	4%
Cc1nc2cc3nc(C)sc3cc2s1	?	4µM*	?	12µM*	?
S=c1[nH]nc(-c2ccncc2)n1/N=C/C(Cl)=C\c1ccccc1	-5%	3.2µM*	11µM*	-8%	3.5µM*
CC1CCN(C(=S)NCCc2ccccc2)CC1	7.3µM*	2µM*	-2%	11µM*	3.5µM*
O=C(O)COc1ccc(/C=N/Nc2nc(Nc3ccccc3)nc(N3CCCCC3)n2)cc1	-2%	0%	11%	0.67µM*	-4%
SMILES	ELG1 genotoxic	Rab9 prom act	SMN2 splice up	FLuc counter	NPC1 prom act
Cn1c(SCc2ccccc2F)nc2cccnc21	?	2.2µM*	13µM*	9.5µM*	1.4µM*
Cc1ccc(CNC(=O)C2CCN(c3nn4cc(-c5ccc(F)cc5)nc4s3)CC2)cc1	/	/	/	-1%	/
COc1ccccc1C(=O)NCc1nnnn1-c1ccc(C)c(C)c1	/	/	/	-8%	/
CCc1cc2c(=O)[nH]c(N3CCCC3)nc2s1	11%	?	?	?	17%
COC(=O)c1cc2sccc2n1CC(=O)Nc1cc(Cl)ccc1OC	/	/	-7%	-10%	/
COC(=O)c1c(-c2cccs2)csc1NC(=O)COc1ccccc1	/	/	/	6.7µM*	/
Cc1ccc(CN2c3ccccc3S(=O)(=O)c3ccccc32)cc1	/	/	/	-14%	/
O=C(O)c1ccc(NC(=O)C2CC=CCC2C(=O)O)cc1 (stereo not drawn)	1%	-1%	7%	2%	-2%
O=S(=O)(c1ccc(Br)cc1)c1nc(-c2cccs2)oc1SCc1ccccc1F	/	/	-22%	4%	/
CSc1nc(-c2ccc(Cl)cc2)nn1S(=O)(=O)c1ccc(Cl)cc1	?	3.5µM*	11µM*	-19%	26%
COC(=O)C1(C(=O)OC)CC2=CC(CC2=O)Cc2ccccc2[C@@H]1C[N+](=O)[O-] (stereo partly drawn)	/	/	3%	/	/
C[C@H](N=C(NC#N)Nc1ccncc1)C(C)(C)C	/	/	-2%[20.6 µM]	/	/
CC1CN/C(=C\C(=O)c2ccccc2)C(=O)N1 (stereo not drawn)	?	4µM*	10µM*	12µM*	2.8µM*
CCC(=O)N1CCc2cc(S(=O)(=O)NCCC(=O)Nc3cc(C)ccc3OC)ccc21	/	/	1%	-9%	/
CCNC(=O)c1c(NC(=O)c2cc(=O)c3ccc(C)c(C)c3o2)sc2c1CCCC2	/	/	0%	0%	/
Cc1cc(N2CCCCC2)nc2ccc(NC(=O)/C=C/c3ccc(OCCC(C)C)cc3)cc12	/	/	0%	0%	/
CN=C1S/C(=C/c2cn(CC(=O)OC)c3ccccc23)C(=O)N1C	0%	-9%	/	19µM*	25%
Cc1ccccc1Nc1c(-c2c[nH]c3ccccc23)nc2ccc(Cl)cn12	/	/	18%	-9%	/
O=C(O)c1ccc(N/N=C/c2ccc(-c3ccc(Cl)cc3Cl)o2)cc1	?	21%	/	0.95µM*	?
COc1ccc(OC)c(-c2cc(C(=O)NC(C)c3ccccc3)no2)c1 (stereo not drawn)	/	/	-7%	-7%	/
Cc1nc(-c2ccccc2)sc1C(=O)/C=C/c1ccc(Cl)cc1	-7%	0%	-24%	-16%	-3%
COc1ccc(C(=O)NCCc2nnc3ccc(SCC(=O)Nc4ccccc4)nn23)cc1	?	2.8µM*	/	3µM*	1.6µM*
CCCc1c(C(=O)OCC)nnc2c(-c3ccccc3)c(C)nn12	/	/	4%	-3%	/
CCOc1ccc(OCc2ccc(C(=O)NCc3ccncc3)o2)cc1	?	?	16%	-21%	?
CC(C1CCCC(=O)C1)[N+](=O)[O-] (stereo not drawn)	/	/	12%	/	/
SMILES	ELG1 genotoxic	Rab9 prom act	SMN2 splice up	FLuc counter	NPC1 prom act
Cn1c2cc(B(O)O)sc2c2cnn(Cc3c(F)cccc3F)c(=O)c21	/	-6%	/	-5%	-17%
CNC(=O)c1[nH]nc2c1CCc1cc(OC)ccc1-2	?	5µM*	/	17µM*	?
Cc1nc(SC(C)C(=O)Nc2ccccc2Cl)cc(-c2ccccc2)n1 (stereo not drawn)	/	/	/	-3%	/
Cc1ccc(NC(=S)N2CCCC(c3nc4ccccc4[nH]3)C2)cc1 (stereo not drawn)	0%	-1%	-1%	-10%	0%
CCC(=O)Oc1ccc(-c2nc3ccccc3c(=O)o2)cc1	/	/	-5%	1.7µM*	/
CN(c1ccccc1)c1ccc(/C=N/N2CCOCC2)cc1	18µM*	1.3µM*	7.9µM*	1.7µM*	1.8µM*
Nc1nnc(CC(=O)N/N=C/c2cccc(OCCOc3ccccc3)c2)s1	0%	3.2µM*	10µM*	4%	?
O=C(N/N=C/c1ccc(OCc2ccc(F)cc2)cc1)c1ccccc1	11%	-2%	7%	-4%	9%
